The list is not random: actives were taken first. Their share in the collection is about 3.4%.
FBW7 activator: human FBW7 E3 ligase activation, primary screen; AlphaScreen FBW7–phospho-cyclin E peptide binding, activator screen; normalized activity (activation), % at 26.1 µM; 650,000 tested, 0.13% active; in the data active = normalized activity above about 1.9%;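 note: purified mutant Fbw7 with reduced substrate affinity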
TEAD-YAP inh: TEAD-YAP interaction inhibition; HEK-TIYL cells, TEAD-Gal4/YAP UAS-luciferase luminescence; inhibition, % at 9.12 µM; 640,000 tested, 1.4% active; AID 1259422; in the data active = inhibition above about 32%
MITF primary: inhibitors of human MITF; AlphaScreen MITF homodimerization, bead proximity signal; inhibition, % at 2.6 µM; 650,000 tested, 0.91% active; AID 1259374; in the data active = inhibition above about 50%
GPR151 ag: human GPR151 activation. Q8TDV0. PathHunter beta-arrestin GPR151 cells, luminescence. activation, % at 11.2 µM. 650,000 tested, 1% active. AID 1508602; in the data active = activation above about 4.9%
GPR151 conf act: human GPR151 activation, confirmation screen; shares compounds with GPR151 ag; GPR151 PathHunter beta-arrestin cells, luminescence, 90 min; % of EA-reagent control over plate median; activation, % at 11.2 µM; 6,700 tested, under 10 active;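 active = mean percent activation across replicates above the confirmation screen cutoff of 4.91%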
GPR119 ag: activates human GPR119 in a GPR151 counter-screen; shares compounds with GPR151 ag; GPR119 PathHunter beta-arrestin cells, luminescence, 90 min; 0 = compound-well median, 100 = enzyme-acceptor control; activation, % at 11.2 µM; 6,700 tested, 0.3% active; AID 1508611;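 active = mean percent activation in the counterscreen above 29.09%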;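 note: counterscreen on off-target GPR119 to flag nonselective hits from the GPR151 activator screen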
Target sequence (Q8TDV5 whole entry, looked up): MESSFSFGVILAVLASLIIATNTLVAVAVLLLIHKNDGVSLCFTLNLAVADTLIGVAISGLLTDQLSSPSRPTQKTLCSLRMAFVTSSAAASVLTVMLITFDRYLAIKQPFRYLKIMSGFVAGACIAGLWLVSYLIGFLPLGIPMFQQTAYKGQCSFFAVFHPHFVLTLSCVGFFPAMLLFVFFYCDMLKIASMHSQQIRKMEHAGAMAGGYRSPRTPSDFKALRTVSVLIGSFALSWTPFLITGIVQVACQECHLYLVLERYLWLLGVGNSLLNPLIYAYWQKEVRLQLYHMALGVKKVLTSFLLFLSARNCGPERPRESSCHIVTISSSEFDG
Hits are given with their value; - = inactive; . = no result shown.

SMILES	FBW7 activator	TEAD-YAP inh	MITF primary	GPR151 ag	GPR151 conf act	GPR119 ag
CCOc1ccc(-c2nnn(CC(C)=O)n2)cc1	-	-	-	10.0	-	-
O=C1CCCN1CCCNc1nc(NCc2cccc(C(F)(F)F)c2)c2ncn(C3CCCCC3)c2n1	-	-	-	5.9	-	-
CCCCNC(=O)C(CC)Sc1nnc(-c2ccccc2)c(-c2ccccc2)n1 (stereo unspecified)	-	-	-	5.5	-	-
O=[N+]([O-])c1ccc(-c2ccc(S(=O)(=O)N3CCOCC3)cc2)cc1	-	-	-	5.6	-	-
CCCCC1=NN2C(=N)/C(=C/c3cc(Cl)c(OCCOc4cccc(C)c4)c(OC)c3)C(=O)N=C2S1	-	-	-	-	.	.
COCC1CCN(c2nc3nonc3nc2NCc2cccs2)CC1	-	-	-	-	.	.
O=C1c2ccccc2C(=O)N1CCOc1ccccc1F	-	-	-	-	.	.
COc1ccc(C(=O)Nc2cccc(C)c2)cc1I	-	-	-	-	.	.
N#CC1=C(S)N(c2ccccc2)C(c2cccs2)NC1=O (stereo unspecified)	-	-	-	6.9	-	-
CCNC(=O)C(=O)NCc1cccs1	-	-	-	4.9	-	-
Cc1cc2nnc(SCC(=O)Nc3sc4c(c3C#N)CCCCC4)n2c2ccccc12	-	-	-	5.9	-	-
O=C1CCCC2=C1C(c1ccc(O)c(Cl)c1)C1=C(CCCC1=O)O2	-	34	-	7.4	-	-
Cc1nc2sccn2c1C(=O)N(C)c1ccccc1	-	-	-	-	.	.
O=C(NCCN1CCn2cc(OCc3ccc(F)cc3)c(=O)cc2C1=O)C1CC1	-	-	-	6.7	-	-
CC(C)(C)c1ccc(-c2ccc(OCCN3CCOCC3)nc2)cc1	-	58.2	-	5.8	-	-
CN(S(=O)(=O)c1ccc2c(c1)OCCO2)S(=O)(=O)c1cccs1	-	-	-	-	.	.
CCOc1cc(OCC)c(C=O)cc1Br	-	-	-	6.3	-	-
CCOC(=O)c1cnc(SC2CC(=O)N(c3cccc(F)c3)C2=O)nc1N (stereo unspecified)	-	-	-	7.5	-	-
CCN(CC)Cc1ccc(C(=O)NCc2cnc3ccccc3c2)c(=O)[nH]1	-	-	-	-	.	.
O=C(c1cc2ccccc2oc1=O)N1CCSC1c1ccc([N+](=O)[O-])cc1 (stereo unspecified)	-	-	-	-	.	.
COc1ccc(C)cc1N(CC(=O)NC1CCCCC1)S(C)(=O)=O	-	-	-	-	.	.
O=C(N/N=C/c1ccccn1)c1cccc2ccccc12	-	-	-	-	.	.
CCOc1cc(C(NC(=O)C(C)C)c2cc([N+](=O)[O-])c3cccnc3c2O)ccc1O (stereo unspecified)	-	-	-	-	.	.
Cc1ccc(N2C(=O)CC(NCCc3ccc(Cl)cc3)C2=O)cc1 (stereo unspecified)	-	-	-	6.4	-	-
CC1(C)CC2(CCO1)OC(=O)CC2C(=O)NCc1ccccc1 (stereo unspecified)	-	-	-	5.6	-	-
SMILES	FBW7 activator	TEAD-YAP inh	MITF primary	GPR151 ag	GPR151 conf act	GPR119 ag
Cc1ccc(-n2ncc3c(=O)n(CC(=O)Nc4ccc(Cl)cc4)cnc32)cc1	-	-	-	-	.	.
O=C(c1ccc(OCc2ccc3ccccc3n2)cc1)N1CCN(c2ccccc2O)CC1	-	-	-	-	.	.
CC(=O)N1c2ccc(S(=O)(=O)N3CCCC3C(=O)Nc3nc(C)cs3)cc2CC1C (stereo unspecified)	-	-	-	5.0	-	-
COCCN(Cc1ccccc1)C(=S)NCc1ccccc1	-	-	-	-	.	.
CCOC(=O)C1=C(c2ccccc2)N=c2s/c(=C\c3ccc(N(C)C)cc3)c(=O)n2C1c1cccc(OC)c1OC (stereo unspecified)	-	-	-	-	.	.
Cc1cccc(Nc2nc(N3CCCC3)nc(N3CCCC3)n2)c1	-	-	-	5.6	-	-
CCCN(CCC)CCCNC(=O)c1nn(-c2ccc(OCC)cc2)c(=O)c2ccccc12	-	-	-	8.8	-	-
Cc1ccc(CSc2nc3ccccc3c(=O)n2CC2CCCO2)cc1 (stereo unspecified)	-	-	-	-	.	.
CC(C)CNC(=O)NC(=O)COC(=O)c1ccccc1N=Nc1ccc(O)cc1	-	-	-	5.9	-	-
O=C(CCCOc1ccccc1)NNC(=O)c1ccccc1	-	-	-	26	-	-
COc1ccccc1NC(=O)COc1ccc(C(=O)O)cc1	-	-	-	7.9	-	-
Cc1nc(SCC(O)CCl)c([N+](=O)[O-])[nH]1 (stereo unspecified)	-	-	-	8.5	-	-
Cc1ccccc1NC(=O)C(C)(C)N(Cc1ccco1)C(=O)C(C)Oc1cc(Cl)c(Cl)cc1Cl (stereo unspecified)	-	-	-	5.6	-	-
Cc1ccc(NC(=O)c2sc3nc(C)nc(N4CCN(c5ccccn5)CC4)c3c2C)c(Br)c1	-	-	-	8.8	-	-
CC(C)(C)c1nc(Cc2ccc([N+](=O)[O-])cc2)no1	-	-	-	8.6	-	-
COc1ccc(-c2cc(C#N)nc(N3CCN(c4ccccc4)CC3)n2)cc1	-	-	-	5.2	-	-
Clc1ccccc1/C=N/Nc1nncc(-c2ccccc2)n1	-	-	-	6.2	-	-
Cc1cccc(C(=O)N2CC(C)CC(C)C2)c1 (stereo unspecified)	-	-	-	5.6	-	-
O=C(NCc1ccco1)c1nc2c(nnn2Cc2ccc(F)cc2)c(=O)[nH]1	-	-	-	5.3	-	-
O=C1N[C@@H](Cc2ccc(O)cc2)C(=O)N2CCN(C(=O)OCc3ccccc3)C[C@H]12	-	-	-	-	.	.
O=C(Cc1ccccc1)Nc1cc(=O)[nH]c(=O)[nH]1	-	-	-	-	.	.
CN1CCN(C2=NC(=O)/C(=C\c3ccc(N(C)C)cc3)S2)CC1	-	-	-	-	.	.
O=C(c1cnn(-c2ccccc2)n1)N1CCN(c2cc(N3CCCCC3)ncn2)CC1	-	-	-	-	.	.
CCOC(=O)COc1ccc(S(=O)(=O)Nc2ccc(C(=O)OCC)cc2)cc1	-	-	-	5.0	-	-
OC1(c2nccs2)COC2(CCN(c3c4c(nc5ncnn35)CCC4)CC2)C1 (stereo unspecified)	-	-	-	-	.	.
c1ccc2c(OCCCN3CCNCC3)cccc2c1	-	-	-	-	.	.
OCCN(Cc1ccccc1)Cc1ccccc1Cl	-	-	-	-	.	.
CCn1c2ccccc2c2cc(/C=N/O)ccc21	-	-	-	-	.	.

Assay outcomes from PubChem BioAssay.
